Hits are enriched below; roughly 18% of the tested compounds scored in any of these assays.
HepG2 tox – HepG2 cytotoxicity, counter-screen for TGF-b inhibitors; HepG2 CAGA-GFP viability, ATP luminescence, 18 h; actives 0.76% (n = 410,000); Potency, µM (series often up to 46.1 µM), most hits filed as cytotoxic
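HepG2 CAGA-GFP cells (1000/well, DMEM with 1% FBS) received compound, then TGF-beta at 500 pg/mL final, and were incubated 18 hours at 37 degrees C. Viability was read by CellTiter-Glo luminescence. Media-only wells were set as complete cell-killing and DMSO as no toxicity.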
DT40 TDP1 CPT – growth inhibition of DT40 Tdp1-/-;hTDP1 cells with camptothecin (screen for TDP1 inhibitors); chicken DT40 Tdp1-/-;hTDP1 cells + 20 nM CPT, ATP luminescence, 48 h; Potency, µM (titrated, usually from 46.2 µM), most hits filed as inhibitors; actives 12% (n = 420,000); AID 686979; further: nearly all actives have a fitted effect of over 55% in size
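Chicken DT40 Tdp1-/- cells stably complemented with human TDP1 were seeded at 400 cells/well in medium containing 20 nM camptothecin, exposed to pin-transferred compounds, and grown at 37 °C for at least 48 hr. Viability was read as ATP luminescence.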
TDP1 block – inhibitors of human tyrosyl-DNA phosphodiesterase TDP1. Q9NUW8. recombinant TDP1, AlphaScreen DNA substrate cleavage. Potency, µM (highest dose often 130 µM), actives largely listed as inhibitors. actives 0.28% (n = 350,000). AID 485290; further: nearly all actives have a fitted effect of over 40% in size
Target sequence (Q9NUW8 whole entry, looked up): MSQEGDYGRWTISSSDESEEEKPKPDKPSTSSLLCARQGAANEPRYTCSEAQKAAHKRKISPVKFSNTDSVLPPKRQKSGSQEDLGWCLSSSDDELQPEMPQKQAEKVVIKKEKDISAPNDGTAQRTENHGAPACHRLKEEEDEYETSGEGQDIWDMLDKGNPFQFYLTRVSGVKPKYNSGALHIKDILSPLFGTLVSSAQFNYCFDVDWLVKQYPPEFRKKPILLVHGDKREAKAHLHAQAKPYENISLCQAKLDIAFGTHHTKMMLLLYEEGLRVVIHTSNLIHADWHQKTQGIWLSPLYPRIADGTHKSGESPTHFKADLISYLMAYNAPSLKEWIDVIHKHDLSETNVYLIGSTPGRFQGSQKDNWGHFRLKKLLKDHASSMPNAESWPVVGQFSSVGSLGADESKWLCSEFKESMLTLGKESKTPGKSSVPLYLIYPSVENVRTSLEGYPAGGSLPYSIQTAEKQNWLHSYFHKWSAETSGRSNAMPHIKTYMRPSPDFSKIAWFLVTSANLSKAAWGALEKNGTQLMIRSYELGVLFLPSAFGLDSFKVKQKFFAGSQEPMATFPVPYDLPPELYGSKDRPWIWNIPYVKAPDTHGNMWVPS
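Here, a 5' biotin and 3' phosphotyrosine-FITC DNA oligonucleotide reports Tdp1 activity: intact substrate bridges AlphaScreen beads, while cleavage leaves a 3' phosphate and drops signal. All incubations at room temperature.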
TDP1 cell noCPT – qHTS for Inhibitors of human tyrosyl-DNA phosphodiesterase 1 (TDP1): qHTS in cells in absence of CPT; DT40 Tdp1-/- hTDP1 cells, no CPT, ATP luminescence, 48 h; Potency, µM (highest dose often 46.2 µM), usual class: inhibitors; actives 15% (n = 420,000); further: nearly all actives have a fitted effect of over 55% in size
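Cells were dispensed at 400 per well, compounds added by pin tool, plates incubated ≥48 hr at 37 °C, then CellTiter-Glo added for 30 min at room temperature before luminescence reading. Line: DT40 Tdp1-/- complemented with hTDP1; camptothecin omitted.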
IL1B secr inh – blocks inflammasome-driven IL-1 beta release | AID 743279 | activity change, % at 57.5 µM | actives 4.7% (n = 360,000) | THP-1 LPS/ATP IL-1B secretion, AlphaLISA, 16 h; active compounds read low; in the data active means activity change below about -50%; inconclusive means mostly about -30% to -49%
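THP-1 cells pretreated 1 hr with compounds (up to 57.5 uM final), then stimulated with LPS (250 ng/mL final) plus ATP (1.25 mM final); secreted IL-1B measured by AlphaLISA after 16 hr, decreased signal indicating inhibition.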
TGFb inhibitor – TGF-b pathway inhibition; HepG2 CAGA-GFP TGF-b/SMAD3 reporter, GFP fluorescence, 18 h; TGF-beta stimulated, 500 pg/mL final; actives 1.2% (n = 410,000); Potency, µM (series often up to 46.1 µM), usual class: inhibitors; AID 588855; further: nearly all actives have a fitted effect of over 65% in size
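Smad-responsive CAGA-GFP expression was quantified in HEPG2 cells exposed to compounds and 500 pg/mL final TGF-beta for 18 h at 37 degrees C; unstimulated wells defined full inhibition.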
Hits are given with their value; . = inactive; ? = inconclusive; / = not tested or not shown. Unless noted, the call rests on the fitted dose curve; in most records, active means well fitted curve in the direction sought with a large enough effect; inconclusive means small, poorly fitted or top-dose-only effect, or another doubt; inactive means no such curve, though single readings can be large; an effect the other way counts as inactive or inconclusive.

SMILES | HepG2 tox | DT40 TDP1 CPT | TDP1 block | TDP1 cell noCPT | IL1B secr inh | TGFb inhibitor
COc1cc2c(cc1OC)n(CC(=O)c1ccc(F)cc1)c(=O)n1nc(CCn3nc(C)cc3C)nc21 | . | ? | . | . | / | .
COCCN(Cc1nc2ccccc2c(=O)[nH]1)C(=O)COc1ccccc1-c1ccccc1 | . | ? | . | 23µM | -68 | .
CC(=O)c1ccc(OCC(C)Oc2ccc(C#N)cc2)cc1 (stereo not given) | . | ? | . | 23µM | . | .
N#Cc1c(NC(=O)CSc2nc(-c3ccccc3)cc(C(F)(F)F)n2)sc2c1CCC2 | . | . | . | ? | . | .
Cc1ccc(O)c(C(=O)c2cc(C#N)c3nc4ccccc4n3c2)c1 | . | ? | . | 9.2µM | . | .
COc1cc(CN(C(=O)Nc2ccccc2)c2ccccn2)cc(OC)c1OC | . | . | . | ? | / | .
COc1ccc(-c2nc(Cn3c(SCc4ccccc4F)nc4cccnc43)c(C)o2)cc1 | . | ? | . | ? | / | .
O=C(N/N=C/C=C/c1ccccc1)c1n[nH]c2c1CCC2 | . | 1.64µM | . | 0.82µM | . | ?
O=C(O)C1CCCN(S(=O)(=O)c2ccc(F)cc2)C1 (stereo not given) | . | . | . | . | . | .
COc1ccc(C(=O)Nc2cc(OC)c(Cl)cc2Cl)cc1 | . | . | . | 23µM | . | .
COc1ccccc1NS(=O)(=O)c1cc(NC(=O)c2sccc2C)ccc1N1CCOCC1 | . | 21µM | . | ? | . | ?
COc1ccc(NS(=O)(=O)c2cccc(C(=O)NNC(=O)c3ccc(C)o3)c2)cc1 | . | . | . | ? | . | .
COc1ccc(C(O)c2nc(-c3cc(F)cc(F)c3)cs2)cc1 (stereo not given) | . | 16.4µM | / | 16.4µM | . | .
CC(C)(C)OC(=O)N1CCC(c2c(C(=O)N3CCC(c4ccccc4)C3)cnn2-c2ccc(Cl)cc2)CC1 (stereo not given) | . | 13µM | . | 16µM | / | .
COC(=O)[C@]1(Cc2ccccc2)N[C@H](CN(C)C(=O)C2CCCCC2)[C@@H]2C(=O)N(Cc3ccccc3)C(=O)[C@@H]21 | . | 20.6µM | . | 16.4µM | . | .
CCNC(=O)C1(C)CCN(Cc2cccc(Oc3ccccc3)c2)C1 (stereo not given) | . | ? | / | 16.4µM | . | .
CC(C)c1ccc(/C=C2\SC(N3CCOCC3)=NC2=O)cc1 | . | ? | . | ? | -65 | .
NC(=O)C12C(=O)NC(=O)C1(C(=O)O)C21CCCC1 (stereo not given) | . | . | / | . | . | .
COc1ccc(/C=C/C(=O)c2cc(F)ccc2OC(=O)c2ccccc2OC)cc1OC | . | 4.1µM | . | 4.6µM | -100 | 11µM
N#CC(C#N)=C1c2cc(S(N)(=O)=O)ccc2-c2ccc(S(N)(=O)=O)cc21 | . | 16µM | . | 21µM | . | .
O=S1(=O)N[C@H](Cc2ccccc2)COc2cc(N3CCN(Cc4ccccc4F)CC3)ccc21 | / | ? | / | 16.4µM | . | /
CCC1=C2CC[C@H]3C(=O)N(c4ccccc4)C(=O)[C@H]3[C@H]2[C@@]2(C)C(=O)N(Cc3ccccc3)C(=O)N2C1=O | / | / | . | / | / | /
CCCOc1ccc(C(=O)NC(=S)N2CCN(c3ncc4c(=O)c(C(=O)O)cn(CC)c4n3)CC2)cc1 | . | 23.1µM | / | ? | . | .
CCOC(=O)N1CCN(Cc2nc3cc(NC(C)=O)ccc3n2CC)CC1 | . | . | / | . | . | .
Cc1ccc(C)c(Nc2cc(C)nc3ccccc23)c1 | . | 15µM | / | 16µM | -70 | ?
CCS(=O)(=O)N1N=C(c2ccccc2)CC1c1ccc2nccnc2c1 (stereo not given) | . | ? | . | 10.3µM | . | .
O=c1[nH]c2cc([N+](=O)[O-])cc(Cl)c2c2ccccc12 | . | ? | / | ? | . | .
Cc1ccc(S(=O)(=O)C(CNC(=O)COc2ccccc2)c2cccs2)cc1 (stereo not given) | . | ? | ? | ? | / | ?
CCOc1ccc(C(=O)Nc2ccc3c(c2)OCCO3)cc1[N+](=O)[O-] | . | . | . | . | -58.1 | .
